The source of these data is PubChem BioAssay.

Calls of active or inactive are those of the source. How the calls were made is not given here.

Pantothenate synthetase (Mycobacterium tuberculosis (strain ATCC 25618 / H37Rv)), sequence (P9WIL5 whole entry, looked up): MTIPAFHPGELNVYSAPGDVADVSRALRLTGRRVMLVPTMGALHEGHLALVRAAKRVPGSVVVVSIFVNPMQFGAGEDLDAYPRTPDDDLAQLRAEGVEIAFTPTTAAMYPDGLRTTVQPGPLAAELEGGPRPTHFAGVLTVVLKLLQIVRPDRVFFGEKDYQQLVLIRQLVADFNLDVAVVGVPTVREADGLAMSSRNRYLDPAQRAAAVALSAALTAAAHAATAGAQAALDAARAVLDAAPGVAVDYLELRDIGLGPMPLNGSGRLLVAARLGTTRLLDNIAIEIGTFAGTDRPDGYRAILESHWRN

The experiment addresses Pantothenate synthetase (Mycobacterium tuberculosis (strain ATCC 25618 / H37Rv)) (UniProt P9WIL5). Description: Recombinant Mtb pantothenate synthetase (PanC) inhibitors, coupled enzyme, confirmatory (AID 375).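 Further: 0% = full reaction with vehicle and 100% = no enzyme background.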 As to conditions: coupled enzyme assay; at 10 µM, stronger effect = higher value.
As usually defined, the inhibition is how much of the control response was suppressed. `CCN(CC)CCCNC(=O)c1cn(C)c2ccc(S(=O)(=O)N(C)C)cc2c1=O`: the inhibition was 10% (inactive). Under `CC(C)CSc1nc2ccccc2n1CC(N)=O` stands 5% (inactive).

For the compound `O=C(NCCN1CCOCC1)C1CC(=O)N(c2ccc(F)c(Cl)c2)C1` (stereo not given), the inhibition is 7% (inactive).

Turning to `COc1ccc(CN(CC(=O)NCc2ccco2)C(=O)CCC(=O)Nc2nccs2)cc1`, the inhibition was 0% (inactive). The result for `Cc1cc2c(cc(C(=O)NCc3cccnc3)n2Cc2ccc(Cl)cc2)o1` reads 4% (inactive); that for `OC(CCN1CCCC1)(c1ccccc1)C1CCCCC1` (stereo not given), 1% (inactive); that for `O=C(CN1CCCN(S(=O)(=O)c2ccc(Br)cc2)CC1)Nc1ccc2c(c1)OCO2`, 4% (inactive).

For `COc1cccc(NC(=O)N(Cc2ccco2)C(C)c2cccs2)c1` (stereo not given), the inhibition was 2% (inactive). Under `CC(NC(=O)c1cc2c(=O)n(C)c3ccccc3c2n1C)c1ccc2c(c1)OCCO2` (stereo not given) stands 3% (inactive); under `O=C(NCc1ccco1)c1cc2c(s1)CSC2`, 0% (inactive). As to `O=C(Nc1ccc(OC(=O)c2ccco2)cc1)c1ccco1`, the inhibition is 7% (inactive). The result for `CCCCOCCCNC(=O)c1ccc(NC(C)=O)cc1` reads 0% (inactive). Under `COc1ccc(C(=O)N(CCCO)Cc2cc3c(C)ccc(C)c3[nH]c2=O)cc1OC` stands 0% (inactive). The result for `COCCNC(=O)C(c1ccc(C)o1)N(Cc1cccs1)C(=O)c1snc(C(N)=O)c1N` (stereo not given) reads 4% (inactive); that for `Cn1c(=O)n(CC(=O)OCc2ccccc2)c(=O)c2c1nc1n2CCCN1C1CCCCC1`, 0% (inactive).

With `CCn1cc(C(=O)O)c(=O)c2cc(F)c(N3CCN(C(=O)Nc4ccccc4)CC3)cc21`, the inhibition was 1% (inactive). The result for `Cn1cccc1Cc1nnc(SCC(=O)N2CCOCC2)n1-c1ccc(F)cc1` reads 0% (inactive); that for `CCCS(=O)(=O)Nc1c(C(=O)O)[nH]c2ccccc12`, 0% (inactive); that for `C=CCn1c(SCc2cc(=O)n3ccsc3n2)nnc1C1CCCCC1`, 0% (inactive). As to `CCc1ccc(N(CC(=O)NC2CCCC2)S(=O)(=O)c2c(C)noc2C)cc1`, the inhibition was 1% (inactive). On to `Cc1cc2oc(=O)cc(C)c2c(=O)o1`, for which the inhibition is 4% (inactive). The result for `O=C(O)c1[nH]c2ccc(Cl)cc2c1CC(=O)N1CCN(C(=O)c2ccco2)CC1` reads 2% (inactive); that for `Cc1cc(C)c(NC2=NCC(=O)N2C2CCCCC2)c(C)c1`, 0% (inactive); that for `CCOC(=O)C1=C(CN2CCOCC2)NC(=O)NC1c1cc(C)ccc1C` (stereo not given), 2% (inactive). Under `CCOc1ccccc1OCC(=O)NCc1ccco1` stands 0% (inactive); under `O=C(NC1CCCCC1)N(Cc1ccc(F)cc1)Cc1nc2ccccc2c(=O)[nH]1`, 9% (inactive). The result for `Cc1ccc(-c2nc(=S)c3c(n2Cc2ccco2)CCCC3)cc1` reads 0% (inactive); that for `COc1ccccc1N1CCN(CC(O)COc2cccc3ccccc23)CC1` (stereo not given), 3% (inactive); that for `Cc1[nH]nc2c1C(CCc1ccccc1)C(C#N)=C(N)O2` (stereo not given), 0% (inactive). As for `Cn1c(CNc2nc(-c3ccccc3)cs2)nnc1SCC(=O)N1CCc2ccccc21`, the inhibition is 0% (inactive). As to `CCOC(=O)c1cc(-c2ccco2)nc2c1c(C)nn2CCC#N`, the inhibition was 0% (inactive).

As for `NC(=O)CSc1nnc(-c2ccc(O)cc2)n1Cc1ccco1`, the inhibition is 0% (inactive).

Turning to `COc1cccc(CN(C)CC(=O)NC(=O)NCc2ccco2)c1`, the inhibition was 0% (inactive). Under `COc1ccccc1CC(NC(C)=O)C(=O)NC1CCN(c2nnnn2-c2ccccc2)CC1` (stereo not given) stands 0% (inactive); under `COc1cccc(N(C(C)=O)c2nc(C)cc(C)c2C#N)c1`, 0% (inactive); under `Cc1cc(C)cc(N2C(=O)CC(N3CCOCC3)C2=O)c1` (stereo not given), 0% (inactive). The result for `C=CCn1c(=O)c(C(=O)Nc2ccccc2C(=O)OCC)c(O)c2ccccc21` reads 0% (inactive).

With `CC(=O)Nc1nnc(SCC(=O)NCC2CCCO2)s1` (stereo not given), the inhibition is 0% (inactive). Consider `COc1cc(NC(=O)Cc2ccccc2OC)cc(OC)c1`, for which the inhibition is 0% (inactive).

In the case of `CCCS(=O)(=O)N1CCCC(C(=O)NC(C)c2ccc3c(c2)OCCO3)C1` (stereo not given), the inhibition is 3% (inactive).
